High-throughput results as filed in PubChem BioAssay.
Many of the other results were omitted from the sample, so hits are more common in it than they were.
mHTT-CaM PPI inh – inhibitors of human mutant huntingtin-calmodulin interaction; hit rate 3.6% among 190,000; inhibition, % at 15 µM; AlphaScreen His-mHTT/GST-CaM binding, luminescence; P42858;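 further: 0% = both proteins with DMSO and 100% = one protein alone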
Pf apPOL inh – Pf-apPOL DNA polymerase inhibition. Recombinant Pf-apPOL, molecular beacon fluorescence, 1.5 h. inhibition, % at 10 µM. hit rate 0.25% among 210,000. AID 1794808
An asterisk follows results filed as active; · = not tested or not shown; ! = a repeat was not active. No stated cut-off is given here; in the data, active means inhibition above about 50%; inactive means the rest.

SMILES	mHTT-CaM PPI inh	Pf apPOL inh
Cn1cnnc1SCC(=O)Nc1ccccc1	1.3	-2.7
COc1cc(C2Oc3ccccc3C3CC(c4ccccc4)=NN32)cc(OC)c1OC (centres undefined)	-4.6	·
COc1ccc(OC)c(NC(=O)c2cc3c(n2C)CCN(Cc2ccc(C)cc2)C3)c1	78.3*	-4.8
Cc1ccc(N2NC(=O)/C(=C\c3cccc(Br)c3)C2=O)cc1C	69.0*	-2.3
O=C(c1csc(N2CCN(c3ccccc3F)CC2)n1)N1CCCCC1	17.6	-3.1
Oc1ccc(Br)cc1C1=NNC(c2cccs2)C1 (centres undefined)	43.8	0.6
O=c1c2ccccc2nc2c3ccccc3c(NCc3cccnc3)nn12	80.0*	-11.1
CC1(C)CC(=O)C2=C(C1)NC1=C(C(=O)c3ccccc31)C2c1ccc(O)cc1 (centres undefined)	50.0	-4.2
O=C(O)c1ccc(NC2=CC(=NS(=O)(=O)c3ccc(Cl)cc3)c3ccccc3C2=O)cc1	82.0*	4.9
Cn1c(N2CCC(C(=O)N3CCN(c4ccccn4)CC3)CC2)cc(=O)n(C)c1=O	29.1	-4.2
CCN1CCn2cc(C(=O)N3CCN(c4ccc(Cl)cc4)CC3)nc2C1	43.7	-5.6
Cc1ccc(Cl)cc1N1CCN(C(=O)C2(S(=O)(=O)c3ccc(Cl)cc3)CC2)CC1	92.0*	0.9
COc1ccc(-c2nc3cccnc3n2C2CCN(C(=O)c3cccs3)C2)cc1 (centres undefined)	37.8	-0.7
CN(CC(=O)N1CCN(Cc2ccccc2)CC1)S(=O)(=O)c1ccc(Cl)cc1	7.4	96.6*
Cc1ccc(NC(=O)c2csc(-c3ccc(C)n3C)n2)cc1	60.2*	-5.7
COc1ccc(OC)c(NS(=O)(=O)c2ccc3[nH]c4c(c3c2)CCCC4)c1	71.3*	-1.4
CC(C)CC(C(=O)Nc1cccc(O)c1)N1C(=O)c2ccccc2C1=O (centres undefined)	10.2	-8.2
Cc1cc2c(C(C)C)c(O)c(O)c(C=O)c2c(O)c1-c1c(C)cc2c(C(C)C)c(O)c(O)c(C=O)c2c1O	·	87.8*!
Cn1c(=O)c2c(nc(Sc3ncnn3CC(=O)Nc3ccc(F)cc3)n2C)n(C)c1=O	3.0	-1.6
O=S(=O)(N=C1SCCN1S(=O)(=O)c1ccc(Cl)cc1)c1ccc(Cl)cc1	-1.0	-1.6
CC1(C)Nc2ccc(C(c3ccccc3)(c3ccccc3)c3ccccc3)cc2-c2c1ssc2=S	3.6	·
O=C(Nc1ccc(SCC(=O)N2CCOCC2)nn1)c1cccs1	-4.4	-2.7
CCn1c(C)cc(O)c(C(c2cccc(F)c2)N2CCN(c3ccc(F)cc3)CC2)c1=O (centres undefined)	-7.8	6.8
CN1CCN(c2cc(N3CCN(S(C)(=O)=O)CC3)ccc2[N+](=O)[O-])CC1	1.9	-3.7
CSC(NCc1ccco1)=C(C#N)S(=O)(=O)c1ccc(Cl)cc1	·	5.3
SMILES	mHTT-CaM PPI inh	Pf apPOL inh
Cc1cc([N+](=O)[O-])c[nH]c1=O	·	-0.2
Cc1nnc(NC(=O)c2ccc(S(=O)(=O)N(CC(C)C)CC(C)C)cc2)o1	51.0*	-74.4
Cc1ccc(/C=C2\C(=O)Nc3ccc(Br)cc32)cc1	43.0	-8.9
O=C(CN1C(=O)C2CCCN2C(=O)c2cc(F)ccc21)NCCCN1CCCCC1 (centres undefined)	-3.1	-6.4
COc1ccc(C=C2Oc3c(ccc4c3CN(Cc3ccccn3)CO4)C2=O)cc1	100.1*	-31.3
COc1cccc(C2C3=C(CC(C)(C)CC3=O)NC3=C2C(=O)c2ccccc23)c1OC (centres undefined)	44.0	-6.5
O=C(Sc1ccc(Cl)cc1)c1ccc(Oc2ccc(Cl)cc2Cl)c([N+](=O)[O-])c1	·	-5.7
Cc1ccc(C)c(NC(=O)Cn2ccc3ccc(-c4nnc(C)o4)cc32)c1	-17.5	1.0
CC1=C(C(N)=O)C(c2ccc3c(c2)OCO3)n2nc(-c3ccccc3Cl)nc2N1 (centres undefined)	8.0	-3.7
Cc1ccc(NC(=O)c2cc(S(=O)(=O)NCCc3ccccc3)ccc2F)cc1Cl	5.0	1.4
CCC(Sc1nc2n[nH]c(C)c2c(=N)n1-c1ccc(Cl)c(C)c1)C(=O)NCCOC (centres undefined)	52.0*	-5.1
COC(=O)c1sc2scc(C)c2c1C	·	63.6*!
C(=Nc1cc(-c2ccccc2)nn1-c1ccccc1)c1cccnc1	50.0*	-0.1
c1ccc(CCn2c(-c3ccccc3)csc2=Nc2ccccc2)cc1	1.2	·
CCN(CC)CCNC(=O)C1CCN(c2nc3cccnc3s2)CC1	7.3	2.0
O=c1cc[nH]c2cc(N3CCOCC3)c(F)cc12	-5.1	80.3*
Cc1ccnc(N2CCCC(C(=O)NCCCN(C)c3ccccc3)C2)n1 (centres undefined)	5.7	-4.7
O=C(NCc1ccc(F)cc1F)C1CCc2nc(N3CCOCC3)ncc2C1 (centres undefined)	1.5	-3.4
CCCn1cnc2sc(C(=O)Nc3ccc4c(c3)OCO4)c(C)c2c1=O	9.0	-9.1
CCOc1ccc(-n2ccnc2SCC(=O)Nc2ccccc2C(F)(F)F)cc1	24.6	-0.5
COc1ccc(C=C2Oc3c(ccc(O)c3CN3CCCC(C)C3)C2=O)c(OC)c1OC (centres undefined)	26.8	-7.9
